# Reference: PubChem BioAssay AID1117361 (Southern Research Institute, 2015)
# Screen size: about 3,600 compounds; about 900 (25%) were called active. How the calls were made is not given here. A selection follows. Measured potencies and affinities stand elsewhere.
# Molecular target: Protein Tat (Human immunodeficiency virus type 1 group M subtype B (isolate HXB2)) (UniProt P04608)
# Test: HIV-1 Tat–TAR interaction blockers – biochemical, fluorescence polarization, FAM-labeled TAR RNA, counter-screen for Vif-APOBEC3G degradation inhibitor project, dose response (AID 1117361)
# Conditions: Tat-TAR RNA binding; series mostly up to 100 µM; inhibition: at the top concentration
SMILES,outcome,inhibition
C=CCSc1nnc(-c2ccc(Cl)cc2Cl)o1,inactive,
O=C1N=NC2=C1c1c3ccccc3c(O)n1CC2,inactive,
N#CC1=C(Nc2ccccc2)SC=C(c2ccc(Br)cc2)N=C1N1CCOCC1,,18.2% (inactive)
Cc1onc(-c2ccccc2Cl)c1C(=O)N1CCN(c2cccc(Cl)c2)CC1,inactive,
COc1ccc(CC(=O)OCn2nnc3ccccc3c2=O)cc1,inactive,
CC(NC(=O)CN(C)Cc1nc2ccccc2c(=O)[nH]1)c1ccccc1 (stereo not given),,0.68% (inactive)
Cc1ccc(CNC(=O)C2CCCN(S(=O)(=O)c3cnc[nH]3)C2)cc1 (stereo not given),inactive,
COCCn1c(SCC(=O)N2CCC(C)CC2)nc2ccccc2c1=O,inactive,
COc1ccc(/C=N/NC(=O)CNc2n[nH]c(=O)[nH]c2=O)cc1OC,,28% (inactive)
O=C(Nc1nc2n(n1)C(c1ccccc1)CC(c1ccc(Cl)cc1)N2)c1ccco1 (stereo not given),,2.7% (inactive)
COc1cccc(-c2nc3cc(C)ccc3o2)c1,,4.73% (inactive)
Cc1nc2nc(-c3ccccc3)cn2nc1C,,20.9% (inactive)
CON(c1nc(N(C)C)nc(N(C)C)n1)S(=O)(=O)c1ccccc1Cl,,1.35% (inactive)
O=C(Cn1nc(-c2ccc(Cl)cc2)ccc1=O)NCc1ccc2c(c1)OCO2,inactive,
O=S(=O)(c1ccc(Cl)s1)N1CCN(Cc2ccccc2)CC1,,8.11% (inactive)
CC1CCN(Cc2cnc(Cl)s2)CC1,,4.05% (inactive)
CCCCSc1nc2sc3c(c2c(=O)[nH]1)CCC3,inactive,
CCn1c(SCC(=O)OC)nc2sc3c(c2c1=O)CCC3,,1.67% (inactive)
Cc1nn(C)cc1CNC(=O)C1C2CCC(C2)C1C(=O)O (stereo not given),inactive,
CCN1C(=O)CS/C1=C(\C#N)S(=O)(=O)c1ccccc1,inactive,
Clc1ccc(CSCCc2ccncc2)cc1,inactive,
COC1=C(N)C(=O)c2nc(C)ccc2C1=O,,19.7% (inactive)

SMILES,outcome,inhibition
COC1=C(Br)C(=O)c2nc(C)ccc2C1=O,inactive,
CCOC(=O)C1(Cc2ccc(OC)cc2)CCN(C(=O)Cc2cccnc2)CC1,,1.65% (inactive)
COC(=O)C(Cc1c[nH]c2ccccc12)NC(=O)C(C)C (stereo not given),inactive,
Cc1ccc(CNC(=O)CCC2CCCN(Cc3cc4ccccc4o3)C2)o1 (stereo not given),,14.8% (inactive)
Cc1ccc(CCNC(=O)C2CCCN(S(=O)(=O)c3c(C)noc3/C=C/N(C)C)C2)cc1 (stereo not given),inactive,
Cc1ccc(S(=O)(=O)c2c(N)n(NC(=O)C3CC3)c3nc4ccccc4nc23)cc1,inactive,
Cc1ccc(C)c(CN2C(=O)C(C)Oc3ccc(C)cc32)c1 (stereo not given),inactive,
CC1(C)Cc2c(c(=S)nc(-c3ccccc3)n2CCCN2CCOCC2)CO1,,0.68% (inactive)
C=CCN=c1scc(C)n1/N=C/c1ccc(O)c(O)c1,,3.3% (inactive)
COc1ccc(Cl)cc1N(CC(=O)Nc1ccc2c(c1)OCO2)S(C)(=O)=O,inactive,
COC(=O)c1cccc(NC(=O)NC2CCCN2S(=O)(=O)c2ccc(Cl)cc2)c1 (stereo not given),,1.35% (inactive)
CS(=O)(=O)N(C(=O)NC(=O)NC1CCS(=O)(=O)C1)C1CCCCC1 (stereo not given),inactive,
COc1ccc(C2CC(=O)Nc3cc(C)c(C)cc32)c(OC)c1OC (stereo not given),,18.9% (inactive)
CC(C(=O)N1CCOCC1)(c1ccccc1)c1ccccc1,,2.03% (inactive)
CC(=O)c1ccc(Nc2nc(=O)c3cccnc3s2)cc1,inactive,
CN(C)c1ccc(C=c2c3cc([N+](=O)[O-])ccc3n3c2cc(-c2ccccc2)[n+]3C)cc1,inactive,
NNC(=S)Nc1ccc(Cl)cc1,inactive,
CC(=O)c1ccc(N2CCN(C(=O)c3ccc4c(c3)OCO4)CC2)cc1,,5.68% (inactive)
O=C(NCCS(=O)CCNC(=O)C(F)(F)F)C(F)(F)F,inactive,
Cc1onc(-c2ccccc2)c1C(=O)NCC1COc2ccccc2O1 (stereo not given),inactive,
CC(=O)Cc1nsc(Nc2ccc3c(c2)OCCO3)n1,,2.05% (inactive)
O=C(NN(C(=O)c1ccccc1)c1ccccc1)c1ccccc1,,1.65% (inactive)

SMILES,outcome,inhibition
CC(NC(=O)C1C(=O)N(CCO)C2(C)CC1c1ccccc1O2)c1ccccc1 (stereo not given),,7.43% (inactive)
CN1OC[C@@H]2CN(C(=O)C(C)(C)C)[C@H](c3cccc(Oc4ccccc4)c3)C[C@@H]21,,11.7% (inactive)
O=C(c1cc(COc2cccc3cccnc23)on1)N1CCC[C@H]1CO,,6.35% (inactive)
C=CCc1cc(Cl)ccc1OC(=O)Nc1cccc(Cl)c1,,7.42% (inactive)
COc1ccc2[nH]c3c(N4CCC(O)(c5cccc(C(F)(F)F)c5)CC4)ncnc3c2c1,inactive,
Clc1ccc(CSc2snnc2-c2ccccc2)c(Cl)c1,inactive,
Cc1ccc(CSc2nnc(-c3ccco3)o2)cc1,inactive,
CCCCN(CCCC)CCCN1CC(=O)N2[C@@H](Cc3c([nH]c4ccccc34)C2(C)C)C1=O,,1% (inactive)
CC(C)Cn1c(=O)[nH]c2ccccc21,inactive,
COc1ccc(CCN=C(N)NS(=O)(=O)c2ccc(C)cc2)cc1,,5.46% (inactive)
O=C(NCc1ccco1)c1sc2cccc(F)c2c1Cl,,23% (inactive)
CCN(CC)C(=O)Cn1cnc2sc(C(=O)Nc3cc(OC)c(OC)c(OC)c3)c(C)c2c1=O,inactive,
CCc1ccc(NC(=O)CCNS(=O)(=O)c2cccc3nonc23)cc1,inactive,
Cc1cc(NC(=O)CSc2nnc(-c3ccncc3)n2N)ccc1Br,,8.19% (inactive)
COc1ccc(NC(=O)c2ccc(S(=O)(=O)N3CCOCC3)o2)cc1,,1.65% (inactive)
CCN(CC)c1ccc(NC(=O)c2ccc(Br)o2)cc1,,6.82% (inactive)
O=C(O)Cn1c(=O)c2c(c3ccccc31)CCC2,inactive,
CS(=O)(=O)N1CCN(c2ccccc2NC(=O)CSc2ccc(Cl)cc2)CC1,inactive,
Cn1cccc1Cc1nnc(SCC(N)=O)n1CCc1ccccc1,,28% (inactive)
CC[C@H](C)[C@H](NC(N)=O)C(=O)NCCc1ccc(OC)cc1,inactive,
Cc1c(C)n(CC(O)CN2CCCCCC2)c2ccccc12 (stereo not given),,2.73% (inactive)
Cc1ccc(-n2c(SCC(=O)NCc3ccco3)nc3c([nH]c4ccccc43)c2=O)cc1,inactive,

SMILES,outcome,inhibition
CC1CCc2c(sc3ncn4c(SCC(=O)NCc5ccco5)nnc4c23)C1 (stereo not given),,2.03% (inactive)
CCn1c(Cc2c(C)[nH]c3ccccc23)n[nH]c1=S,,20.5% (inactive)
COc1ccc(-c2noc(Cc3cccs3)n2)cc1,,4.09% (inactive)
O=C(/C=C/c1ccc(O)c(O)c1)c1ccc(S(=O)(=O)N2CCCCCC2)cc1,,19% (inactive)
CCCNS(=O)(=O)c1ccc(NC(=O)c2ccccn2)cc1,,1.36% (inactive)
CC(C)(C)c1ccc(C(=O)Oc2ccc3c(c2)OCC3=O)cc1,,2.34% (inactive)
O=C1/C(=C\c2ccco2)CCC/C1=C\c1ccco1,,16.8% [at 50 µM] (inactive)
C=CCNC(=S)NNC(=O)c1ccccc1,inactive,
COc1ccc(N/N=C(\C#N)C(=N)SCc2ccccc2)cc1,inactive,
CC1(C)Cc2cccc(OCC(O)CN3CCN(c4ccccn4)CC3)c2O1 (stereo not given),inactive,
O=C1CNC(=O)/C1=C/c1ccc(Br)cc1,inactive,
CC1CC(C)CN(C(=O)COC(=O)CNS(=O)(=O)/C=C/c2ccccc2)C1 (stereo not given),,4.73% (inactive)
CCS(=O)(=O)N1CCN(C(=O)c2cccc3ccccc23)CC1,inactive,
CN(C)CCCNC(NC(=O)c1cccs1)C(Cl)(Cl)Cl (stereo not given),,4.09% (inactive)
Cc1nc2c3ccccc3n(CC(=O)c3ccc(F)cc3)c(=O)n2n1,,4.09% (inactive)
O=C(NC(=S)N1CCN(c2c(Cl)cccc2[N+](=O)[O-])CC1)c1cccs1,inactive,
COc1cc2c(cc1NC(=O)CC1SC(N3CCCC3)=NC1=O)oc1ccccc12 (stereo not given),,1.35% (inactive)
COc1ccc2nc(N3CCN(C(=O)c4ccc5ncsc5c4)CC3)sc2c1,inactive,
COc1ccc(C(=O)Nc2cccc(C(=O)N3CCN(C)CC3)c2)cc1,,29.3% (inactive)
COc1ccc(N2CCN(C(=O)c3ccc(C)c(Cl)c3)CC2)cc1,,16.2% (inactive)
O=S(=O)(c1ccc2nc(-c3ccco3)c(-c3ccco3)nc2c1)N1CCOCC1,inactive,
O=S(=O)(c1ccc(F)cc1)N(CCO)CC(O)Cn1c2ccccc2c2ccccc21 (stereo not given),inactive,

SMILES,outcome,inhibition
Cc1c(C(=O)N2CCN(c3ccc(F)cc3)CC2)sc2nc(-c3ccccc3)cn12,,4.09% (inactive)
CCS(=O)(=O)n1nc(-c2ccc(Cl)cc2)nc1SC,,0.68% (inactive)
Cn1c(C(=O)NCCN2CCOCC2)cc2c(=O)n(C)c3ccccc3c21,,10.8% (inactive)
COc1ccc(CNC(=O)Cn2nc(C(F)(F)F)c3c2CCC3)cc1,inactive,
Cc1sc(NC(=O)c2ccccc2)c(C(=O)NCCN(C)C)c1C,,3.38% (inactive)
NC(=O)C1CCN(C2=C(Cl)C(=O)c3ccccc3C2=O)CC1,inactive,
CC1COCC(C)N1C1=C(Cl)C(=O)c2ccccc2C1=O (stereo not given),inactive,
CCc1cc2c(=O)n(-c3ccc(C)cc3)cnc2s1,inactive,
COc1ccc(CCNS(=O)(=O)c2ccc3c(c2)CCN3C(=O)CCC(=O)O)cc1OC,,0.68% (inactive)
COc1ccc(C2C(C(=O)NCCN(C)C)c3ccccc3C(=O)N2C)cc1OC (stereo not given),,1.36% (inactive)
CCCCN(CCCC)S(=O)(=O)c1ccc(NC(=O)c2cccs2)cc1,inactive,
[O-][n+]1onc2c1CCc1c-2nc(-c2ccccc2)n1OCc1ccccc1,,3.38% (inactive)
CCN(CCCNC(=O)C1CCCN(S(=O)(=O)CC)C1)c1cccc(C)c1 (stereo not given),,1% (inactive)
O=C(c1ccc2c(c1)OCCO2)C1CCN(C(=O)c2ccc(F)cc2)CC1,inactive,
CCc1ccccc1NC(=S)N(Cc1ccc(OC)cc1)CC1CCC(C(=O)O)CC1 (stereo not given),inactive,
CCn1cc(C(=O)NCc2ccc3c(c2)OCO3)c2cc(OC)c(OC)cc2c1=O,,3.41% (inactive)
Cc1ccc(C(=O)C2C(c3cccs3)NC(=O)NC2(O)C(F)(F)F)cc1 (stereo not given),,6.76% (inactive)
CCOC(=O)C1=C(CN2CCN(c3ccc(F)cc3)CC2)NC(=O)NC1c1cccs1 (stereo not given),,9.46% (inactive)
Cn1cccc1C(=O)NC(=O)COC(=O)CC12CC3CC(CC(Br)(C3)C1)C2,,16.7% [at 50 µM] (inactive)
O=C(Cc1ccccc1)Nc1scc(-c2ccccc2)c1C(=O)N1CCOCC1,,8.11% (inactive)
CC1=C(C(=O)OCC(Cl)(Cl)Cl)N2C(=O)C(NC(=O)Cc3ccccc3)C2SC1 (stereo not given),inactive,
CC(=O)[C@@]1(O)CC[C@H]2[C@@H]3CCC4=CC(=O)CC[C@]4(C)[C@H]3CC[C@@]21C,,7.42% (inactive)
